# In PubChem BioAssay (EPA / NIEHS):
# “And” between values parts separate entries of the source, which are not always exact repeats. Equal values may be shown once. Results filed as inconclusive are left out. More than one record can exist for a structure, and the calls need not agree. The source made the active and inactive calls. The calls were made as follows: active = hit-call score of the fitted dose curve at least 0.9, where 1 is the maximum; inconclusive = response in the unintended direction; inactive = score below 0.9.
# Tests used:
# NCBI gene 100848466 = assay: NVS_NR_bPR: NovaScreen (NVS) Nuclear Receptor Binding Assay for bovine Progextron Receptor (PR) (AID 2283343);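 as to AC50: actives lower bound radioligand signal below DMSO meaning displacement of the label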
# Outline: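 Bovine uterine membrane preparation, cell-free; radioligand competitive displacement measured by scintillation counting 18 hours after dosing. Loss of signal versus DMSO baseline indicates binding; primary HTS single concentration 25 uM in duplicate, actives followed in concentration series.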
# [1] = target: chimpanzee Androgen Receptor (AR), AR (gene 747460) (UniProt O97775); assay: NVS_NR_cAR: NovaScreen (NVS) Nuclear Receptor Binding Assay for chimpanzee Androgen Receptor (AR) (AID 2283346);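 also: radioligand displacement from AR measured by scintillation counting in a cell-free assay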
# chimpanzee Androgen Receptor (AR), AR (gene 747460), sequence (O97775 whole entry, looked up): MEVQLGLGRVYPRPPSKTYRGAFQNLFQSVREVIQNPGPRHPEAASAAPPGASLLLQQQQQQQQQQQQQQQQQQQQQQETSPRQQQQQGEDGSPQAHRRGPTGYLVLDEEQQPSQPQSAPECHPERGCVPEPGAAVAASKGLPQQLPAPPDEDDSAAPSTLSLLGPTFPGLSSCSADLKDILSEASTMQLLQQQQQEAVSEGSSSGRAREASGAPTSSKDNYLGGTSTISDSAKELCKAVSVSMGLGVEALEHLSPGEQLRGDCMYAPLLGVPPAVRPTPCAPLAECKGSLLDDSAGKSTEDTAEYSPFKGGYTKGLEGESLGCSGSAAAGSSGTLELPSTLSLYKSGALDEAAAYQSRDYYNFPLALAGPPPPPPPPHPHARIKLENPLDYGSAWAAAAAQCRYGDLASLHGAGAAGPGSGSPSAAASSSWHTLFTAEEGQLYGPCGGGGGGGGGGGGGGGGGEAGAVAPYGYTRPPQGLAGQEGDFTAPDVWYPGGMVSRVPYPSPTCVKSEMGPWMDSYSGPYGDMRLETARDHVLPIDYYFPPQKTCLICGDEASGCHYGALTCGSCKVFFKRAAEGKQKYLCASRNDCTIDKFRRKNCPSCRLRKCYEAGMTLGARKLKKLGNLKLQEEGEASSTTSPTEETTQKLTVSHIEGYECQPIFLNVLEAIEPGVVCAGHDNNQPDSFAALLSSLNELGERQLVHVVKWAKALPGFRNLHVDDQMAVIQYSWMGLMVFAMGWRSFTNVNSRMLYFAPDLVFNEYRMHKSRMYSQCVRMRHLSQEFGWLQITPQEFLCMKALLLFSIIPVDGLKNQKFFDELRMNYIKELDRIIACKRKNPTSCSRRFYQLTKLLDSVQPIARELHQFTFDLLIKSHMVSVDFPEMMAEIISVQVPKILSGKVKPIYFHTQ
# Outline: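 Cell-free radioligand displacement using receptor protein extracted from Sf9/Sf21 cells; bound radioligand measured by scintillation counting 72 hours after chemical dosing. Loss of signal versus DMSO baseline indicates binding; primary screen single-concentration in duplicate at 25 uM, actives followed in concentration series.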
# [2] = target: Bile acid receptor (Homo sapiens) (UniProt Q96RI1); assay: NVS_NR_hFXR_Agonist: NovaScreen (NVS) Nuclear Receptor Binding Assay for human Farnesoid X Receptor Agonism (FXR) (AID 2283347)
# Bile acid receptor (Homo sapiens), sequence (Q96RI1 whole entry, looked up): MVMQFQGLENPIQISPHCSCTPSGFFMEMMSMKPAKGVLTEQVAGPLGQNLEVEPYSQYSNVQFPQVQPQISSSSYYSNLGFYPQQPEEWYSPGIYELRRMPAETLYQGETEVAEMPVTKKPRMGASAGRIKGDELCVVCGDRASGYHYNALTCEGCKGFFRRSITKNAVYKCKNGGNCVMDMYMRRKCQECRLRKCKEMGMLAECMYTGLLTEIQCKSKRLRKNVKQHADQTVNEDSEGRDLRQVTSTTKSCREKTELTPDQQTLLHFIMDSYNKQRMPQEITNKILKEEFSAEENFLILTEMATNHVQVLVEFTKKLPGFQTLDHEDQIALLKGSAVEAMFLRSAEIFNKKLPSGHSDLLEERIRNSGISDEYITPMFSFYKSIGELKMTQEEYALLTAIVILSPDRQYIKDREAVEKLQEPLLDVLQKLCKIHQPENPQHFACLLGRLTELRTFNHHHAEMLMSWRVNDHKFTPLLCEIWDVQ
# Outline: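 Cell-free TR-FRET binding assay with extracted human FXR protein, agonist format, read 1 h after dosing. Primary screen at 25 uM single concentration in duplicate, actives retested in concentration series; gain of signal versus DMSO.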
# [3] = target: rat Mineralocorticoid Receptor (MR), Nr3c2 (gene 25672) (UniProt P22199); assay: NVS_NR_rMR: NovaScreen (NVS) Nuclear Receptor Binding Assay for rat Mineralocorticoid Receptor (MR) (AID 2283355)
# Outline: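 Cell-free radioligand binding to MR in adrenalectomized rat brain supernatant, scintillation counted 24 h after dosing. Loss of signal versus DMSO baseline marks displacement. Primary screen in duplicate at 25 uM; actives retested as concentration series.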
# [4] = target: human Constitutive Androstane Receptor (CAR), NR1I3 (gene 9970) (UniProt Q14994); assay: NVS_NR_hCAR_Antagonist: NovaScreen (NVS) Nuclear Receptor Binding Assay for human Constitutive Androstane Receptor Antagonism (CAR) (AID 2283344)
# human Constitutive Androstane Receptor (CAR), NR1I3 (gene 9970), sequence (Q14994 whole entry, looked up): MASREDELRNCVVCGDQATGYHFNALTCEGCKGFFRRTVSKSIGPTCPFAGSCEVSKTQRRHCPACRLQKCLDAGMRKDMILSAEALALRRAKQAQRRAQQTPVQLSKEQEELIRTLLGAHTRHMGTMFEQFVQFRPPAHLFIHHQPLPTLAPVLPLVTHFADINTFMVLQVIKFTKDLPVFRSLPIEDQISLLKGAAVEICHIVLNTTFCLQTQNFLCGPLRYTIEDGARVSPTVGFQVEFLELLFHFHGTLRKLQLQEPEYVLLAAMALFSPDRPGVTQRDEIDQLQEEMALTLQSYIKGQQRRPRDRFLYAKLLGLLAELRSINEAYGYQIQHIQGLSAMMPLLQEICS
# Outline: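 Cell-free TR-FRET binding read 1 h after dosing, antagonist mode; loss of signal versus DMSO baseline. Primary screen in duplicate at a single 25 uM; actives retested in concentration series.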
# [5] = target: bovine Estrogen Receptor (ER), ESR1 (gene 407238) (UniProt P49884); assay: NVS_NR_bER: NovaScreen (NVS) Nuclear Receptor Binding Assay for bovine Estrogen Receptor (ER) (AID 2283345);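 also: actives lower the bound radioligand count which means they displace the ER ligand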
# bovine Estrogen Receptor (ER), ESR1 (gene 407238), sequence (P49884 whole entry, looked up): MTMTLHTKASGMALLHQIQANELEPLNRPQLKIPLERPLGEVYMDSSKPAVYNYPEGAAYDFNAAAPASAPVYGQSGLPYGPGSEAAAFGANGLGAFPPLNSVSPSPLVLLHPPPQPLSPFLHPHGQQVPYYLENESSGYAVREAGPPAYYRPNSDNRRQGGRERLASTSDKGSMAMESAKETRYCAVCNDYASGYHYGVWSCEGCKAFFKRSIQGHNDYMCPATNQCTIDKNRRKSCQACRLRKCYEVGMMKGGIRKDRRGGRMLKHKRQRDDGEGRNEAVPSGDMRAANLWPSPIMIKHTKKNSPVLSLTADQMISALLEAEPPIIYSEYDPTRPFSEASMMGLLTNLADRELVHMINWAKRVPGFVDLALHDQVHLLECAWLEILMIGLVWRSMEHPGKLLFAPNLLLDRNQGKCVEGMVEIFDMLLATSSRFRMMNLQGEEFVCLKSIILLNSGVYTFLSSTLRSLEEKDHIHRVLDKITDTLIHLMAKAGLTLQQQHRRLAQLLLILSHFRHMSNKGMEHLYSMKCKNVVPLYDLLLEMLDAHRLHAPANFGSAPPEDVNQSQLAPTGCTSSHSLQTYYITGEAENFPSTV
# Outline: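 Cell-free radioligand binding with receptor from bovine uterine membranes, read by scintillation counting 18 h after dosing. Loss of specific binding was scored against DMSO; primary screen at 25 uM in duplicate, actives then run as concentration series.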
# [6] = target: Estrogen receptor (Homo sapiens) (UniProt P03372); assay: NVS_NR_hER: NovaScreen (NVS) Nuclear Receptor Binding Assay for human Estrogen Receptor (ER) (AID 2283348)
# Estrogen receptor (Homo sapiens), sequence (P03372 whole entry, looked up, the tested form may be a part): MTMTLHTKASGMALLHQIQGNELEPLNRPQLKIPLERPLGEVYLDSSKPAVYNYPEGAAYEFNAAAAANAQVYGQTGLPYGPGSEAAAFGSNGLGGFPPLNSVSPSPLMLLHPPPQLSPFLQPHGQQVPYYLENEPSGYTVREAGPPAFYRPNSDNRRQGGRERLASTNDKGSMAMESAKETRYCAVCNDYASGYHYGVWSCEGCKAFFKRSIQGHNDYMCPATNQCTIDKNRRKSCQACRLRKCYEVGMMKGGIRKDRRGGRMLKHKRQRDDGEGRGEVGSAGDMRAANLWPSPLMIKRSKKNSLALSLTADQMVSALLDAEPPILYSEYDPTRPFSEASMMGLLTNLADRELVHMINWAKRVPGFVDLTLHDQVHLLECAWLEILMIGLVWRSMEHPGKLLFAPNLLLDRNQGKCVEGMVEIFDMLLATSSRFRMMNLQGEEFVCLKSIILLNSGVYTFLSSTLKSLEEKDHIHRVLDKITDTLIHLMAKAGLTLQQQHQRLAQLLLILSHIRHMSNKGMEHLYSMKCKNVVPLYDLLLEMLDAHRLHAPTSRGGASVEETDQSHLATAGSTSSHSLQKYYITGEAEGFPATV
# Outline: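 Cell-free radioligand binding with protein extracted from MCF7 cells; scintillation counting 18 hours after dosing. Loss of signal versus DMSO baseline read as displacement; primary single-concentration screen at 25 uM in duplicate, actives retested in concentration series.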
# [7] = target: Bile acid receptor (Homo sapiens) (UniProt Q96RI1); assay: NVS_NR_hFXR_Antagonist: NovaScreen (NVS) Nuclear Receptor Binding Assay for human Farnesoid X Receptor Antagonism (FXR) (AID 2283350)
# Outline: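 Cell-free TR-FRET ligand-binding read-out on human FXR (NR1H4) in antagonist mode, measured 1 h after dosing. Primary screen in duplicate at 25 uM, actives retested in concentration series; signal loss scored versus DMSO.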
# [8] = NVS_IC_rCaBTZCHL: NovaScreen (NVS) Ion Channel Assay for Calcium Channel, Type L, Benzothiazepine Site (CaBTZCHL) (AID 2283337)
# Outline: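 Competitive displacement of a site-specific radioligand from rat cortex membranes, measured as signal loss against DMSO baseline by filter radiodetection after 1.5 h. Single-point 25 uM primary screen.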
# [9] = target: rat Glutamate, MK-801 Agonist Site (GluNMDA_MK801), Grin1 (gene 24408) (UniProt P35439); assay: NVS_LGIC_rGluNMDA_MK801_Agonist: NovaScreen (NVS) Ligand-Gated Ion Channel Assay for rat Glutamate, MK-801 Agonist Site (GluNMDA_MK801) (AID 2283340)
# Outline: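 Radioligand binding at MK-801 site in rat forebrain membranes, 1.5 h incubation, filter-based scintillation counting. Initially 25 uM in duplicate; actives then run in concentration-response up to 50 uM, fitted for gain of signal versus DMSO.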
# [10] = target: rat Glycine Receptor, Strychnine-sensitive (GlyRStrySens), Glra1 (gene 25674) (UniProt P07727); assay: NVS_LGIC_rGlyRStrySens: NovaScreen (NVS) Ligand-Gated Ion Channel Assay for rat Glycine Receptor, Strychnine-sensitive (GlyRStrySens) (AID 2283341)
# Outline: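 Radioligand displacement on rat spinal cord membranes, 1 hr, filter scintillation read-out. Single-concentration duplicate screen at 25 uM; chemicals meeting threshold (e.g., 30% inhibition) rerun in concentration-response up to 50 uM. Loss of binding fitted versus DMSO.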
# [11] = target: Estrogen receptor (Homo sapiens) (UniProt P03372); assay: OT_ER_ERaERa_1440: Odyssey Thera (OT) 24-hour HEK293T Protein-Complementation Assay for Estrogen Receptor-alpha/-alpha Homodimer (AID 2283349);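 also: hits raise fluorescence above DMSO for agonists and antagonists alike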
# Outline: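 Readout is the rise in mean fluorescence from reporter fragment complementation when ERα LBD (aa 310-547) units dimerize in HEK293T cells. Measured 24 h after dosing and analysed as increase over DMSO control.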
# [12] = target: Estrogen receptor (Homo sapiens) (UniProt P03372); assay: OT_ER_ERaERa_0480: Odyssey Thera (OT) 8-hour HEK293T Protein-Complementation Assay for Estrogen Receptor-alpha/-alpha Homodimer (AID 2283351);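 also: rise in fluorescence from reassembled reporter fragments on ERα LBD homodimer in nucleus or whole cell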
# Outline: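 Binding reporter in which dimerisation of ERα LBD (aa 310-547) fusions reconstitutes a fluorescent reporter in HEK293T cells. Compounds incubated 8 h; mean fluorescence intensity increase versus DMSO scored.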
# [13] = target: Retinoic acid receptor alpha (Homo sapiens) (UniProt P10276); assay: NVS_NR_hRAR_Antagonist: NovaScreen (NVS) Nuclear Receptor Binding Assay for human Retinoic Acid Alpha Receptor Antagonism (RAR) (AID 2283358)
# Retinoic acid receptor alpha (Homo sapiens), sequence (P10276 whole entry, looked up): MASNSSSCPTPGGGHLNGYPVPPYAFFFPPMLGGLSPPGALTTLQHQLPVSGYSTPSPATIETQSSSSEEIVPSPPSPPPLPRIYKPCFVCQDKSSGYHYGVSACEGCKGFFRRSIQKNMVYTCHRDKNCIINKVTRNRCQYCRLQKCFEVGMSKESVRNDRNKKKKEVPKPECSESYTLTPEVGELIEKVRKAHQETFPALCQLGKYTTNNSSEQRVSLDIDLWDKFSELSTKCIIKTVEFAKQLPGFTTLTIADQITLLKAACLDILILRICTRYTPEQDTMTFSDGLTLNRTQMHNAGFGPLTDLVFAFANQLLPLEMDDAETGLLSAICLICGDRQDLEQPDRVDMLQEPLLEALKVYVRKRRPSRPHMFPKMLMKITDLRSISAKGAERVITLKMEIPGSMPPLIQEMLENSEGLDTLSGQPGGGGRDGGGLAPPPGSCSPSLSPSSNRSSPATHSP
# Outline: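 Cell-free TR-FRET binding assay on extracted receptor protein, run in antagonist mode; signal read 2 hours after chemical dosing. Loss of signal was fitted relative to DMSO baseline. Screened at 25 uM in duplicate, actives followed up in concentration series.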
# [14] = target: bovine Gamma-Aminobutyric Acid Type A Receptor Agonist (GABAR Agonist), GABRA1 (gene 780973) (UniProt P08219); assay: NVS_LGIC_bGABAR_Agonist: NovaScreen (NVS) Ligand-Gated Ion Channel Assay for bovine Gamma-Aminobutyric Acid Type A Receptor Agonist (GABAR Agonist) (AID 2283338)
# bovine Gamma-Aminobutyric Acid Type A Receptor Agonist (GABAR Agonist), GABRA1 (gene 780973), sequence (P08219 whole entry, looked up): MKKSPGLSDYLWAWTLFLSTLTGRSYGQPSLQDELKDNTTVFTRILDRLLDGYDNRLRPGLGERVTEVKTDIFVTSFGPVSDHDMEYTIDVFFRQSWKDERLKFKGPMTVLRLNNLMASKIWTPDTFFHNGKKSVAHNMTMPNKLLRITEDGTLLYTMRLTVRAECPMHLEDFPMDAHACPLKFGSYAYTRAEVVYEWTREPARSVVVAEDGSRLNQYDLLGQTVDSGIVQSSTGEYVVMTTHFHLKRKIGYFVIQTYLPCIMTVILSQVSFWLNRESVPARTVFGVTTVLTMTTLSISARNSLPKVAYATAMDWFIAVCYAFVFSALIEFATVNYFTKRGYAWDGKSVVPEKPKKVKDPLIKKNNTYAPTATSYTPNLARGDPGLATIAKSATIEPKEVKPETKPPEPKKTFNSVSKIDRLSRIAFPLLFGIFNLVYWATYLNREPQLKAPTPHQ
# Outline: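 Radioligand binding to bovine cerebellar membranes in agonist format, read by filter-based scintillation counting after 1 h. Primary screen in duplicate at 25 uM, with actives followed in concentration series. Gain of signal versus DMSO.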
# [15] = target: Androgen Receptor/SRC-1 Co-activator, AR (gene 367) (UniProt P10275); assay: OT_AR_ARSRC1_0960: Odyssey Thera (OT) 16-hour HEK293T Protein-Complementation Assay for Androgen Receptor/SRC-1 Co-activator (AID 2283353);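 also: actives raise the signal above DMSO so potency reflects increased AR and SRC-1 complex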
# Androgen Receptor/SRC-1 Co-activator, AR (gene 367), sequence (P10275 whole entry, looked up, the tested form may be a part): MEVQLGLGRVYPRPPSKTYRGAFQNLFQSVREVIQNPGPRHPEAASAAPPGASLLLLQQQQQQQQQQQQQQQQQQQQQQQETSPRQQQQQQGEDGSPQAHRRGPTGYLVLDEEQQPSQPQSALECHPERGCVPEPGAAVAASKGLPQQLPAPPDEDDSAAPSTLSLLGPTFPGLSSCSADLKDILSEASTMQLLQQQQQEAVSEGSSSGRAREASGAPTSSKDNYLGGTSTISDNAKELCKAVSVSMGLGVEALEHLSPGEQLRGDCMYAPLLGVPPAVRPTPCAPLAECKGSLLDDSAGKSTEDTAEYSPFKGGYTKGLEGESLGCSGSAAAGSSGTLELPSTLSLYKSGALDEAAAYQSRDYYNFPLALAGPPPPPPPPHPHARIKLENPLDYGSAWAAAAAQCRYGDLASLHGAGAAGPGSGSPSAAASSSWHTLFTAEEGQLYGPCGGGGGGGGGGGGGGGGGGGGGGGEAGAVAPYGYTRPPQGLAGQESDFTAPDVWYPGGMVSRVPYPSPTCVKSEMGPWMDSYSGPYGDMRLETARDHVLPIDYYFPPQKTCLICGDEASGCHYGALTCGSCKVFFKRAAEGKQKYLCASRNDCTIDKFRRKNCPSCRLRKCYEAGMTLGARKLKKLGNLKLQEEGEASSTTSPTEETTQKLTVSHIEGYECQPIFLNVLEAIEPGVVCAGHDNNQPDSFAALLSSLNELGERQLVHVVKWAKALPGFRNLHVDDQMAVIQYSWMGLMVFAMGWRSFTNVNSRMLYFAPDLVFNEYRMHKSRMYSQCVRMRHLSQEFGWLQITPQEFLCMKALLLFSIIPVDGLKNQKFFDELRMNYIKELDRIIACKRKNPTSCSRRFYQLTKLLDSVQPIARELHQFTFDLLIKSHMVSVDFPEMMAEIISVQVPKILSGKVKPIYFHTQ
# Outline: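 Interaction of AR with SRC-1 was followed by YFP fragment complementation in HEK293T cells after 16 h of dosing. Gain of nuclear-over-cytoplasmic 488 nm fluorescence against DMSO controls defined activity.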
# [16] = target: Androgen Receptor/SRC-1 Co-activator, AR (gene 367) (UniProt P10275); assay: OT_AR_ARSRC1_0480: Odyssey Thera (OT) 8-hour HEK293T Protein-Complementation Assay for Androgen Receptor/SRC-1 Co-activator (AID 2283354);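 also: hits raise the complementation signal above DMSO so AC50 marks enhancers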
# Outline: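 HEK293T cells stably expressing AR and SRC-1 fused to split Venus YFP fragments via (Gly4Ser)2 linkers were read 8 h after compound dosing. Complementation was imaged at 488 and 635nm, and nuclear/cytoplasmic fluorescence ratio (488nm) was taken over ≥400 cells; gain-of-signal versus DMSO.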
# [17] = target: human Peroxisome Proliferator-activated Receptor alpha (PPARa), PPARA (gene 5465) (UniProt Q07869); assay: NVS_NR_hPPARa: NovaScreen (NVS) Nuclear Receptor Binding Assay for human Peroxisome Proliferator-activated Receptor alpha (PPARa) (AID 2283359);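 also: activity means loss of TR-FRET signal versus DMSO baseline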
# Outline: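 Cell-free binding assay with extracted human protein, read by TR-FRET 1 h after chemical dosing. Loss of signal relative to DMSO baseline indicates binding. Primary screen used duplicate single concentration (25 uM); actives followed up in concentration series.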
# [18] = system: guinea pig Histamine Receptor (H2), gene 100729734; assay: NVS_GPCR_gH2: NovaScreen (NVS) G Protein-Coupled Receptor Assay for guinea pig Histamine Receptor (H2) (AID 2283342)
# Outline: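 Radioligand displacement on guinea pig striatal membranes, 1 h after dosing, filter-based scintillation counting; loss of signal versus DMSO. Single-point screen at 25 uM in duplicate, then concentration-response up to 50 uM.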
structure (smiles),measurement,setting,value
Oc1cc(Cl)ccc1Oc1ccc(Cl)cc1Cl,outcome,NCBI gene 100848466,inactive
same,AC50,[1],12.4 µM (active) and 15.3 µM (active) and 12.2 µM (active)
same,outcome,[2],inactive
same,outcome,[3],inactive
CCOc1nc(NC)nc(NC(=O)NS(=O)(=O)c2ccccc2C(=O)OC)n1,outcome,[4],inactive
same,outcome,[5],inactive
same,outcome,[6],inactive
same,outcome,[7],inactive
CC[C@H](C)[C@H]1O[C@]2(C=C[C@@H]1C)C[C@@H]1C[C@@H](C/C=C(\C)[C@@H](O[C@H]3C[C@H](OC)[C@@H](O[C@H]4C[C@H](OC)[C@@H](O)[C@H](C)O4)[C@H](C)O3)[C@@H](C)/C=C/C=C3\CO[C@@H]4[C@H](O)C(C)=C[C@@H](C(=O)O1)[C@]34O)O2 (tested in a mixture with another compound),AC50,[8],15.5 µM (active)
same,outcome,[9],inactive
same,AC50,[10],0.494 µM (active)
same,AC50,NCBI gene 100848466,6.14 µM (active)
same,AC50,[4],10.1 µM (active)
same,outcome,[5],inactive
same,AC50,[1],5.41 µM (active)
same,outcome,[11],inactive
same,outcome,[12],inactive
same,AC50,[13],12.2 µM (active)
CC1(C)C(C=C(Cl)Cl)C1C(=O)OC(C#N)c1ccc(F)c(Oc2ccccc2)c1 (configuration not stated),outcome,NCBI gene 100848466,inactive
same,outcome,[4],inactive
same,outcome,[5],inactive
same,outcome,[6],inactive
same,outcome,[11],inactive
same,outcome,[13],inactive
Oc1ccc(Cl)cc1Cc1ccccc1,outcome,[14],inactive
same,AC50,NCBI gene 100848466,12.9 µM (active) [middle of 6 runs]
same,AC50,[4],9.68 µM (active) and 25.2 µM (active) and 25 µM (active)
same,outcome,[4],inactive
same,AC50,[1],15.3 µM (active) and 15.7 µM (active) and 19.7 µM (active)
same,AC50,[15],50.5 µM (active)
same,AC50,[16],63.2 µM (active)
same,outcome,[13],inactive
same,outcome,[17],inactive
O=[N+]([O-])/N=C1\NCCN1Cc1ccc(Cl)nc1,outcome,[14],inactive
same,outcome,NCBI gene 100848466,inactive
same,outcome,[6],inactive
same,outcome,[11],inactive
same,outcome,[7],inactive
same,outcome,[12],inactive
same,outcome,[15],inactive
same,outcome,[13],inactive
COP(=S)(OC)Oc1ccc([N+](=O)[O-])cc1,AC50,NCBI gene 100848466,7.33 µM (active)
same,outcome,[4],inactive
same,AC50,[1],14.6 µM (active)
same,outcome,[7],inactive
same,outcome,[12],inactive
C[C@H]1[C@H](c2ccc(Cl)cc2)SC(=O)N1C(=O)NC1CCCCC1,outcome,NCBI gene 100848466,inactive
same,outcome,[6],inactive
same,outcome,[11],inactive
same,AC50,[15],67.7 µM (active)
same,outcome,[16],inactive
CC(C)(C)C(O)/C(=C\c1ccc(Cl)cc1Cl)n1cncn1 (configuration not stated),outcome,NCBI gene 100848466,inactive
same,outcome,[5],inactive
same,AC50,[1],1.51 µM (active)
same,outcome,[11],inactive
same,outcome,[12],inactive
CCOCN(C(=O)CCl)c1c(C)cccc1CC,outcome,[18],inactive
same,AC50,[4],13.9 µM (active)
same,AC50,[1],15.5 µM (active)
same,outcome,[11],inactive
same,outcome,[12],inactive
ClC1C(Cl)C(Cl)C(Cl)C(Cl)C1Cl (configuration not stated),outcome,NCBI gene 100848466,inactive
